Reference: ChEMBL document CHEMBL3433997, “St. Jude Leishmania screening dataset” (2016)

Legend:
Assay type in all cases: functional
[1] = biological target: Solute carrier family 2, facilitated glucose transporter member 1 (Homo sapiens) (UniProt P11166); assay: ST_JUDE_LEISH: Cytotoxicity at 2uM final concentration against transgenic Leishmania Mexicana promastigotes LmGLUT1 that are glucose transport deficient and complemented with the human glucose transporter GLUT1. Activity is measured by DNA content using SYBR green in vitro
[2] = biological target: Hexose transporter 1 (Plasmodium falciparum) (UniProt O97467); assay: ST_JUDE_LEISH: Cytotoxicity at 2uM final concentration against transgenic Leishmania Mexicana promastigotes LmPfHT that are glucose transport deficient and complemented with the Plasmodium falciparum hexose transporter. Activity is measured by DNA content using SYBR green in vitro
[3] = biological target: Glucose transporter (Leishmania mexicana) (UniProt O61059); assay: ST_JUDE_LEISH: Cytotoxicity at 2uM final concentration against transgenic Leishmania Mexicana promastigotes LmGT2 that are glucose transport deficient and complemented with the L. Mexicana glucose transporter 2. Activity is measured by DNA content using SYBR green in vitro

Sequence of Solute carrier family 2, facilitated glucose transporter member 1 (Homo sapiens) (P11166 whole entry): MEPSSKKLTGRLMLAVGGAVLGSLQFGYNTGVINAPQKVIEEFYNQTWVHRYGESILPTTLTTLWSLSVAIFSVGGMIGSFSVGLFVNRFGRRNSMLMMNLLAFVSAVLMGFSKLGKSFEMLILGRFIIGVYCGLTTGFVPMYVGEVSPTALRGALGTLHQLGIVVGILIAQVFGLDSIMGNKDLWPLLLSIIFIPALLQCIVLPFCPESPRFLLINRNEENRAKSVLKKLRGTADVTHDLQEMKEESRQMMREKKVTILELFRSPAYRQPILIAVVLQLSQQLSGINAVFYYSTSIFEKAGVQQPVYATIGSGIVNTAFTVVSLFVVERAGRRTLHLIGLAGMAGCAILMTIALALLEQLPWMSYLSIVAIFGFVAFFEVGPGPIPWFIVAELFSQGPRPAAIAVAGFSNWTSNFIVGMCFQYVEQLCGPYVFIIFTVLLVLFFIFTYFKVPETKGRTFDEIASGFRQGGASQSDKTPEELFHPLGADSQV

SMILES | inhibition [1] [%] | inhibition [2] [%] | inhibition [3] [%]
Oc1ccc2[nH]c(-c3cccc(F)c3)nc2c1CN1CCCC1 | 4.75 | 3.49 | 1.21
COc1ccc(CNC2Cc3ccccc3C2)cc1-c1ccc(S(=O)(=O)NCCN2CCCC2)s1 | 17.7 | 15.5 | 7.58
O=C(Cc1ccc[n+]([O-])c1)Nc1cccc(-c2cccc(-c3nc4cc(C(F)(F)F)ccc4[nH]3)c2)c1 | 2.28 | -0.06 | 5.03
C[C@@H](COc1ccc(-c2ccccc2)cc1)CON1C(N)=NC(N)=NC1(C)C | 69.6 | 76.5 | 50.3
COc1cc(C2C(Oc3ccccc3)C(=O)N2Cc2ccc(F)cc2)cc(OC)c1OC (configuration not stated) | 3.73 | 3.29 | 2.56
O=C(C=Cc1ccc(Cl)c(Cl)c1)NCCCCCN1CCCC(CCCNC(=O)c2sc3ccccc3c2Cl)C1 (configuration not stated) | 2.3 | 1.22 | -0.49
CCCCCCCN1CC[C@@H](CCCc2ccnc3ccc(OCCN4CCNCC4)cc23)[C@@H](CC)C1 | 5.11 | 4.74 | 0.64
CCCCCc1cc(OC(C)=O)c2c(c1)OC(C)(C)C=C2C1=CCN(Cc2ccccc2)CC1 | 1.74 | 1.45 | -1.92
Cc1nnsc1C(=O)Nc1ccc(-c2ccc(-c3nc4ccccc4[nH]3)s2)cc1 | 4.65 | 1.4 | 1.47
COc1cccc(CNC(=O)c2ccnc(-c3ccc(CNCCOc4ccccc4)cc3)c2)c1 | 1.12 | 1.69 | 1.51
CN1CCC(C(=O)N(Cc2ccc(-c3ccc(CNCCc4ccc(S(C)(=O)=O)cc4)cn3)cc2)C2Cc3ccccc3C2)CC1 | 0.67 | -0.29 | -0.85
COc1cc(C(=O)Nc2ccc(-c3nc4ccccc4[nH]3)cc2)cc(OC)c1OC | 2.49 | 2.26 | 3.39
O=C(NCCc1ccccc1)N(Cc1cccc(-c2ccc(CNCc3ccc4c(c3)OCO4)cc2)c1)C1CCN(Cc2ccccc2)CC1 | 1.17 | 2.76 | 1.29
Cc1cc(C(F)(F)F)cc(-n2ncc(-c3ccc(C(=O)NCc4ccccc4N)cc3)c2N)n1 | 104 | 98.5 | 57.5
O=C(NCCN1CCCCC1)c1ccc(CNC(=O)c2ccc(O)c(-c3cccc(C(F)(F)F)c3)c2)cc1 | 4.42 | 3.09 | 3.27
Cc1cccn2c(=O)c3cc(C(=O)NC(C)c4ccccc4)c(=N)n(CCc4ccccc4)c3nc12 (configuration not stated) | 12.2 | 16.8 | 11.9
CC(C)C[C@H](NC(=O)c1ccc(OCCN2CCOCC2)cc1)C(=O)NC(/C=N/N1CCCC1=O)C(C)C (some centres not stated) | 2.27 | 3.56 | 2.49

SMILES | inhibition [1] [%] | inhibition [2] [%] | inhibition [3] [%]
O=S(=O)(c1ccc2ccccc2c1)N1CCCN(Cc2ccc(OCCCN3CCCCC3)cc2)CC1 | 63 | 71.4 | 45.5
CCc1cc([C@H]2O[C@@H](n3cnc4c(NCC(c5ccccc5)c5ccccc5)nc(NCCNc5ccccn5)nc43)[C@H](O)[C@@H]2O)on1 | -1.61 | -0.53 | -2.53
Nc1c2c(nc3ccc(NC(=O)c4ccc([N+](=O)[O-])cc4)cc13)CCCC2 | -1.93 | -0.82 | -1.11
CCNc1cc(C(=O)N[C@@H](Cc2ccccc2)[C@H](O)CNCc2cccc(-n3ccnc3)c2)cc(N2CCCC2=O)c1 | -1.37 | -0.52 | 1.12
Nc1cccc(CNCc2ccc(-c3cccc(-c4nc5cc(C(F)(F)F)ccc5[nH]4)c3)cc2)c1 | 0.23 | 1.1 | 1.02
CCCCOc1cc(CNCCCCCCNCc2cc(OCCCC)cc3ccccc23)c2ccccc2c1 | 4.98 | 0.76 | -2.17
C=CCOC(=O)N1CCC(CNCc2cccc(-c3cccc(-c4nc5ccccc5[nH]4)c3)c2)C1 (configuration not stated) | -1.85 | 5.8 | 0.62
CC(C)n1c(C(C)(C)C)cc2c3c(N)nc(N)nc3ccc21 | 52.7 | 62.4 | 44.4
Cc1noc(C)c1-c1cccc(CNCc2ccc(-c3cccc(-c4nc5cccc(C)c5[nH]4)c3)cc2)c1 | 0.9 | -2.28 | -4.14
O=C(/C=C/c1ccc(Cl)c(Cl)c1)NCCCCCN1CCC(NC(=O)Nc2ccc(Cl)cc2Cl)CC1 | -0.07 | -0.77 | -2.38
C#CCCC(=O)Nc1cccc(-c2cccc(-c3nc4cccc(C)c4[nH]3)c2)c1 | 3.2 | 1.23 | -1.87
COc1ccc(CNCc2ccc(F)cc2)cc1-c1ccc(OC)c(S(=O)(=O)NCCN2CCCC2)c1 | 5.21 | 6.27 | 4.28
Cc1cccc2nc(-c3cccc(-c4ccc(NC(=O)Cc5ccc[n+]([O-])c5)cc4)c3)[nH]c12 | 0.18 | 1.16 | 0.56
O=S(=O)(NCCN1CCCC1)c1ccc(-c2ccc(CNCc3ccsc3)cc2)cc1F | 8.07 | 1.33 | -0.2
COc1ccc2ccccc2c1CCCCN1CCN(CC(c2ccc(F)cc2)N2CCC2)CC1 (configuration not stated) | 4.25 | 3.64 | 3.18
CC(C)(C)c1cc(C(=O)N2CCN(c3nccnc3C#N)CC2)n(Cc2ccccc2)n1 | 1.68 | 1.96 | 1.02
CCOc1cc(C(=O)Nc2ccc3nc(N4CCN(C)CC4)cc(C)c3c2)cc(OCC)c1OCC | 3.11 | 3.76 | 1.63
